# About 83,000 compounds went through this panel and 20% of them were active in at least one assay; those are over-represented in the sample as a whole.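 Interpretation: 100, growth as untreated; towards 0, rising growth inhibition; 0, no net growth; 0 to -100, cell death. Compounds scoring below 10 were considered active.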 A number with no mark means an inactive call. The source made the active and inactive calls.
# Experiments:
# Test in all cases: NCI-60 one-dose screen, 48 h (100 = growth as untreated, 0 = no growth, -100 = all killed)
# Conditions in all cases: 10 µM unless noted
# SK-MEL-2 melanoma = tested on: SK-MEL-2 melanoma
# EKVX NSCLC = tested on: EKVX NSCLC
# UO-31 renal = tested on: UO-31 renal
# TK-10 renal = tested on: TK-10 renal
# ACHN renal = tested on: ACHN renal
# CAKI-1 renal = tested on: CAKI-1 renal
# A498 renal = tested on: A498 renal
# CCRF-CEM leukemia = tested on: CCRF-CEM leukemia
# MOLT-4 leukemia = tested on: MOLT-4 leukemia
# SR leukemia = tested on: SR leukemia
# RPMI-8226 leukemia = tested on: RPMI-8226 leukemia
# OVCAR-8 ovarian = tested on: OVCAR-8 ovarian
# OVCAR-5 ovarian = tested on: OVCAR-5 ovarian
# OVCAR-4 ovarian = tested on: OVCAR-4 ovarian
# SK-OV-3 ovarian = tested on: SK-OV-3 ovarian
# IGROV1 ovarian = tested on: IGROV1 ovarian
# OVCAR-3 ovarian = tested on: OVCAR-3 ovarian
# NCI/ADR-RES ovarian = tested on: NCI/ADR-RES ovarian
# HS 578T breast = tested on: HS 578T breast
SMILES,growth (SK-MEL-2 melanoma),growth (EKVX NSCLC),growth (UO-31 renal),growth (TK-10 renal),growth (ACHN renal),growth (CAKI-1 renal),growth (A498 renal),growth (CCRF-CEM leukemia),growth (MOLT-4 leukemia),growth (SR leukemia),growth (RPMI-8226 leukemia),growth (OVCAR-8 ovarian),growth (OVCAR-5 ovarian),growth (OVCAR-4 ovarian),growth (SK-OV-3 ovarian),growth (IGROV1 ovarian),growth (OVCAR-3 ovarian),growth (NCI/ADR-RES ovarian),growth (HS 578T breast)
O=C(CSc1nc(-c2ccccc2)cn1-c1ccc(Cl)cc1)c1ccc([N+](=O)[O-])cc1,86.9%,92.7%,59.7%,96.4%,95.1%,89%,74.6%,83.2%,68.4%,72.2%,80.4%,94.1%,95.4%,92.8%,96.6%,96.5%,78.8%,91.2%,
COc1ccc(/C=C2/CCc3cc4ccc(OC)cc4[o+]c32)c(O)c1,85.6%,75.7%,-28.7% (active),135%,34.3%,81%,94.9%,9.94% (active),0.523% (active),-2.1% (active),14.1%,42.9%,115%,75.9%,103%,9.32% (active),49.8%,53.8%,75.3%
CCCCC1=C(Br)C(=O)c2ncccc2C1=O,111%,99.2%,87.6%,109%,67.4%,90%,99.5%,8.13% (active),5.83% (active),30.8%,41.7%,95.4%,112%,88.2%,90.2%,102%,57.1%,96.8%,104%
[2H]C([2H])([2H])Oc1c(F)cccc1/C=C/C(=O)/C=C(O)/C=C/c1cccc(F)c1OC([2H])([2H])[2H],101%,107%,97.8%,114%,104%,103%,109%,90.9%,77.7%,94.8%,99.2%,87%,104%,89.1%,117%,101%,108%,92.4%,112%
NS(=O)(=O)Oc1cccc(-c2nc3sccn3c2-c2ccccc2)c1,55.6%,66.7%,68.8%,87.9%,75.1%,45.7%,7.63% (active),40.2%,31.1%,19.8%,44.1%,66.8%,95.2%,74.9%,76.7%,54.4%,39.1%,48.1%,47%
Oc1c(Cl)cc(Cl)c2ccc(CN3CCNCC3)nc12,66.8%,48.7%,3.7% (active),56.3%,31.1%,21.8%,63.3%,36.1%,39.7%,25.6%,39.4%,27.5%,82.4%,37.7%,52.8%,43.3%,42.9%,5.37% (active),70.4%
O=c1c2cccc3c(N4CCOCC4)ccc(c32)c2nc3ccccc3n12,108%,38.3%,65.9%,71.8%,91.1%,69.6%,,93.1%,,83.7%,81.7%,93.8%,99.2%,69.9%,91.4%,58.3%,100%,93.9%,40.2%
CC(C)c1nc(N(C)S(C)(=O)=O)nc(-c2ccc(F)cc2)c1/C=C/C(=O)C[C@@H](O)CC(=O)O,81.1%,107%,93.1%,88.4%,108%,98.5%,106%,102%,107%,105%,107%,94.2%,106%,113%,102%,105%,111%,107%,102%
CNC(=O)c1cc(Oc2ccc3nc(NC(=O)c4cc(C(F)(F)F)cc(C(F)(F)F)c4)sc3c2)ccn1,-18.5% (active),23.3%,6.1% (active),16.6%,14.9%,11%,,16.8%,8.03% (active),12.5%,9.36% (active),20.8%,51.6%,15.8%,-2.45% (active),30.9%,12%,12.9%,32.1%
O=C(Nc1ncc(Cc2ccc(Cl)cc2)s1)C1=NCCCCN1,110%,106%,84.3%,108%,109%,,112%,101%,99.4%,106%,97%,106%,105%,105%,106%,107%,110%,106%,109%
CC1=C2[C@@H](CC1)[C@]1(C)O[C@@](C(C)C)(C[C@H]1OC(=O)CO)[C@H]2OC(=O)CCCc1ccccc1,66.8%,94.1%,39.6%,88.4%,56.7%,59.8%,59.3%,31.8%,23.5%,76.1%,22.7%,35.4%,100%,80%,105%,62.8%,61.3%,44.8%,-4.02% (active)
Cc1c(-c2cnc3ccc(Cl)cc3c2C(=O)O)nnn1-c1ccc(Cl)cc1,100%,121%,79%,101%,94.6%,95.8%,118%,94%,94.1%,95.9%,105%,101%,89.9%,106%,90.4%,108%,110%,101%,109%
c1ccc(-c2cn3nc(-c4c[nH]c5ccccc45)sc3n2)cc1,94.4%,70.3%,46.4%,105%,83.3%,,89.9%,86.4%,83.9%,21.7%,91.8%,93.3%,74.2%,70.4%,80.4%,56.5%,86.1%,84.3%,
COc1ccc2c(c1)C(c1c[nH]c3ccccc13)(c1c[nH]c3ccccc13)CCO2,43.6%,35%,26.1%,59.7%,45%,44%,82.9%,36.7%,8.7% (active),55.9%,33.3%,61.2%,76.6%,26%,23.9%,48%,57.4%,54.1%,55.5%
Nc1ncc(-c2ccc3ncnc(N4CCc5cc(F)c(Cl)cc54)c3c2)cc1C=O,8.65% (active),4.02% (active),0.272% (active),-6.72% (active),,-0.981% (active),-62.8% (active),18.4%,2.46% (active),18.7%,-4.54% (active),,9.67% (active),34.5%,-3.8% (active),-35.9% (active),0.575% (active),28.6%,-18.9% (active)
Cn1cc(-c2ccc3c(Nc4cccc(NC(=O)Nc5cccc(F)c5)c4)ncnc3c2)cn1,43.2%,53%,23.7%,39.4%,15.2%,39.8%,41.9%,4.27% (active),14.3%,0.802% (active),-25.4% (active),34.6%,67.6%,67.6%,3.1% (active),23.8%,44.7%,78%,29.8%
COc1cc2c(c(OC)c1OC)CCC(c1cccc(C(=O)Nc3ccc([N+](=O)[O-])cc3)c1)O2 (stereo not drawn),43%,55.4%,29.3%,57.8%,40.7%,50.5%,,15.1%,4.06% (active),24.9%,9.24% (active),42%,84.3%,40.7%,78.4%,72.2%,56.5%,38.2%,
O=C1C=CC2(O)OC(c3ccccc3)CC(=O)C2=C1O (stereo not drawn),102%,89.1%,62.7%,126%,97.8%,86.5%,96%,46.1%,77.8%,56.2%,64.3%,82%,96.4%,79.5%,106%,90.9%,1.12% (active),86%,102%
CCOC(=O)C#Cc1c(CC(=O)OCC)nnn1[C@H]1O[C@@H](CO)[C@@H]2OC(C)(C)O[C@@H]21,101%,99.5%,15.7%,48.8%,-49.4% (active),,111%,11.7%,50.1%,6.89% (active),45%,,93.9%,88.4%,94.4%,98.3%,9.91% (active),102%,101%

# — PubChem BioAssay (NCI)
